Measured values from PubChem BioAssay (NCI).
About 83,000 compounds went through this panel and 20% of them were active in at least one assay; those are over-represented in the sample as a whole.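 In brief: 96-well plates, 48 h treatment, single concentration, percent growth endpoint.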 Calls of active or inactive are those of the source. The calls were made as follows: active = growth percent below 10; inactive = the rest.

Key:
Experiment in all cases: NCI-60 one-dose screen, 48 h (100 = growth as untreated, 0 = no growth, -100 = all killed)
Settings in all cases: 10 µM unless noted
NCI-H23 lung = tested on: NCI-H23 lung
NCI-H226 lung = tested on: NCI-H226 lung
NCI-H322M lung = tested on: NCI-H322M lung
HOP-62 NSCLC = tested on: HOP-62 NSCLC
NCI-H460 lung = tested on: NCI-H460 lung
HOP-92 NSCLC = tested on: HOP-92 NSCLC
NCI-H522 lung = tested on: NCI-H522 lung
A549/ATCC NSCLC = tested on: A549/ATCC NSCLC
786-0 renal = tested on: 786-0 renal
COLO 205 colon = tested on: COLO 205 colon
DU-145 prostate = tested on: DU-145 prostate
K-562 leukemia = tested on: K-562 leukemia
MALME-3M melanoma = tested on: MALME-3M melanoma
MDA-MB-231 breast = tested on: MDA-MB-231 breast
RXF 393 renal = tested on: RXF 393 renal
SF-268 CNS = tested on: SF-268 CNS
SF-295 CNS = tested on: SF-295 CNS
SF-539 CNS = tested on: SF-539 CNS
UACC-257 melanoma = tested on: UACC-257 melanoma
M14 melanoma = tested on: M14 melanoma

Measured: growth

Cc1cc(N(CCCNc2ccnc3cc(Cl)ccc23)Cc2ccco2)nc(Cl)n1
active: K-562 leukemia 9.75%
inactive: NCI-H23 lung 31.5% | NCI-H226 lung 68.1% | NCI-H322M lung 76.6% | HOP-62 NSCLC 41.6% | NCI-H460 lung 57.1% | HOP-92 NSCLC 27.1% | NCI-H522 lung 59.9% | A549/ATCC NSCLC 67% | 786-0 renal 55.6% | COLO 205 colon 24.5% | DU-145 prostate 71.6% | MALME-3M melanoma 74% | MDA-MB-231 breast 61.7% | RXF 393 renal 71.1% | SF-268 CNS 72.7% | SF-295 CNS 42.3% | SF-539 CNS 54.3% | UACC-257 melanoma 59.9% | M14 melanoma 46.4%

COc1cc(-c2cc3ncccc3c3nc(OCCN(C)C)c4cccnc4c23)cc(OC)c1OC
active: NCI-H226 lung -5.43% | HOP-62 NSCLC -45.6% | NCI-H460 lung -50.8% | HOP-92 NSCLC -8.69% | NCI-H522 lung 7.46% | A549/ATCC NSCLC -37.7% | 786-0 renal -88.5% | COLO 205 colon 3.65% | DU-145 prostate 1.52% | K-562 leukemia 7.73% | MALME-3M melanoma 8.86% | RXF 393 renal -72.1% | SF-295 CNS 9.6%
inactive: NCI-H23 lung 13.4% | NCI-H322M lung 17.9% | MDA-MB-231 breast 20.2% | SF-268 CNS 23.1% | SF-539 CNS 17.9% | UACC-257 melanoma 15.1% | M14 melanoma 23%

O=C1c2cc3c(cc2-c2c1c1ccc(F)cc1c(=O)n2CCCN1CCOCC1)OCO3
inactive: NCI-H23 lung 40.6% | NCI-H226 lung 20.4% | NCI-H322M lung 79.8% | HOP-62 NSCLC 18.9% | NCI-H460 lung 14.1% | HOP-92 NSCLC 68.4% | NCI-H522 lung 25.5% | A549/ATCC NSCLC 33.8% | 786-0 renal 24.1% | COLO 205 colon 55.1% | DU-145 prostate 28.4% | K-562 leukemia 41.6% | MALME-3M melanoma 101% | MDA-MB-231 breast 105% | RXF 393 renal 70.6% | SF-268 CNS 43.3% | SF-295 CNS 21.7% | SF-539 CNS 11.2% | UACC-257 melanoma 62.7% | M14 melanoma 23.2%

COc1ccc(OC)c(-c2c(C#N)c(-c3ccco3)nc3c2c(-c2ccccc2)nn3-c2ccccc2)c1
inactive: NCI-H23 lung 96.7% | NCI-H226 lung 90.1% | NCI-H322M lung 103% | HOP-62 NSCLC 106% | NCI-H460 lung 101% | HOP-92 NSCLC 78.5% | NCI-H522 lung 81.9% | A549/ATCC NSCLC 94.9% | 786-0 renal 100% | COLO 205 colon 119% | DU-145 prostate 102% | K-562 leukemia 105% | MALME-3M melanoma 112% | MDA-MB-231 breast 90% | RXF 393 renal 99.8% | SF-268 CNS 96.2% | SF-295 CNS 98.9% | SF-539 CNS 92.6% | UACC-257 melanoma 99.7% | M14 melanoma 108%

CC(C)=CCC[C@](C)(O)[C@H]1CC[C@]2(C)[C@@H]1CC[C@@H]1[C@@]3(C)C/C(=C/c4ccc(Br)cc4)C(=O)C(C)(C)[C@@H]3CC[C@]12C
inactive: NCI-H23 lung 85.3% | NCI-H226 lung 82.7% | NCI-H322M lung 101% | HOP-62 NSCLC 98.5% | NCI-H460 lung 96.3% | HOP-92 NSCLC 75.5% | NCI-H522 lung 96.4% | A549/ATCC NSCLC 76.6% | 786-0 renal 93.8% | COLO 205 colon 99.1% | DU-145 prostate 85.6% | K-562 leukemia 85.2% | MALME-3M melanoma 88.7% | MDA-MB-231 breast 85.8% | RXF 393 renal 92.9% | SF-268 CNS 92.6% | SF-295 CNS 101% | SF-539 CNS 99.5% | UACC-257 melanoma 91.2% | M14 melanoma 80.3%

Cn1cccc1/C=C1/SC(=S)N(CCc2ccc(O)cc2)C1=O
inactive: NCI-H23 lung 79.5% | NCI-H226 lung 87.8% | NCI-H322M lung 87.3% | HOP-62 NSCLC 56.3% | NCI-H460 lung 33.6% | HOP-92 NSCLC 88.3% | NCI-H522 lung 47.8% | A549/ATCC NSCLC 61.5% | 786-0 renal 64.4% | COLO 205 colon 103% | DU-145 prostate 82.3% | K-562 leukemia 18.6% | MALME-3M melanoma 36.7% | MDA-MB-231 breast 59.1% | RXF 393 renal 76.6% | SF-268 CNS 74% | SF-295 CNS 37.6% | SF-539 CNS 43.6% | UACC-257 melanoma 74.1% | M14 melanoma 19.9%

CC1(n2nnnc2N2CCCN(c3ncccc3N)CC2)CCC1
inactive: NCI-H23 lung 103% | NCI-H226 lung 90.4% | NCI-H322M lung 94.2% | HOP-62 NSCLC 99% | NCI-H460 lung 99.5% | HOP-92 NSCLC 95.7% | NCI-H522 lung 100% | A549/ATCC NSCLC 107% | 786-0 renal 104% | COLO 205 colon 111% | DU-145 prostate 109% | K-562 leukemia 87.8% | MALME-3M melanoma 98.6% | MDA-MB-231 breast 99.9% | RXF 393 renal 98.2% | SF-268 CNS 97% | SF-295 CNS 95.5% | SF-539 CNS 94.8% | UACC-257 melanoma 108% | M14 melanoma 97.8%

C=C(C)[C@@H]1CC[C@]2(CN)CC[C@]3(C)[C@H](CC[C@@H]4[C@@](C)(CCCN)[C@H](C(=C)C)CC[C@]43C)[C@@H]12
inactive: NCI-H23 lung 91.1% | NCI-H226 lung 90.6% | NCI-H322M lung 90.2% | HOP-62 NSCLC 90.6% | NCI-H460 lung 94.7% | HOP-92 NSCLC 67.4% | NCI-H522 lung 94% | A549/ATCC NSCLC 82.7% | 786-0 renal 81.8% | COLO 205 colon 34.5% | DU-145 prostate 94.8% | MALME-3M melanoma 80.2% | MDA-MB-231 breast 92.8% | RXF 393 renal 79% | SF-268 CNS 79.9% | SF-295 CNS 101% | SF-539 CNS 90.4% | UACC-257 melanoma 99.7% | M14 melanoma 75.2%
active: K-562 leukemia 1.94%
